Assay outcomes as filed in PubChem.
Menin MLL FP FL – menin-MLL binding inhibition, fluorescein peptide. Fluorescence polarization, fluorescein-MLL peptide displacement from menin. FP activity change, % at 61.4 µM. 290,000 tested, under 10 active; active = well fitted curve in the direction sought with a large enough effect in the polarisation, not every such curve was filed as active; inconclusive = small, poorly fitted or top-dose-only effect, or effect the other way, or a change in a side signal; inactive = no such curve, though single readings can be large or run the other way; the % refers to the polarisation; note: % of control where 0% means no effect
TRPV1 agonist – agonists of human vanilloid receptor 1 (TRPV1) | 320,000 tested, 0.19% active | TRPV1-expressing cells, Fluo-8 calcium influx, agonist mode | activation, % at 8.33 µM | Q8NER1 | AID 540275; in the data active = activation above about 80%; inconclusive = between about 30% and that limit; note: 0% is about no effect
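TRPV1-expressing cells were cultured overnight at 35.5C and loaded with Fluo-8 calcium dye for 40 to 90 min at room temperature. After a 10 s baseline, compound was added and calcium influx was read kinetically for 3 min (ex 480/em 520 nm).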
TRPV1 potentiator – enhances activation of the human vanilloid receptor TRPV1. Q8NER1. TRPV1-expressing cells, Fluo-8 calcium influx, capsaicin EC20 potentiation. potentiation, % at 8.33 µM. 320,000 tested, 0.02% active. AID 540277; in the data active = potentiation above about 80%; inconclusive = between about 30% and that limit; note: 0% is about no effect
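TRPV1-expressing cells were cultured overnight at 35.5C and loaded with Fluo-8 calcium dye for 40 to 90 min at room temperature. After a 10 s baseline, compound was added and calcium influx was read kinetically for 3 min (ex 480/em 520 nm).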
CXXC DNA block – MLL CXXC-DNA interaction inhibition; Q03164; MLL-CXXC / FITC-HOXA9 DNA fluorescence polarization; Potency, µM (highest dose often 115 µM), inactives show top-dose activity change, negative = inhibition, hits mostly inhibitors; 290,000 tested, 0.037% active; AID 2662; active = well fitted inhibition curve with a large enough effect in the polarisation, with a control signal flat, not every such curve was filed as active; inconclusive = small, poorly fitted or top-dose-only effect, or effect the other way, or a change in a side signal; inactive = no such curve, though single readings can be large or run the other way; the % refers to the polarisation; note: potency is the fitted concentration of half-maximal effect
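Fluorescence polarization: 7 uM MLL-CXXC (stock) preincubated 5 min with compounds, then 50 nM fluorescein-HOX-A9 DNA (stock) added; 30 min ambient. Buffer 50 mM Tris-HCl pH 7.5, 50 mM NaCl, 1 mM DTT, 0.05% BSA.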
Menin MLL FP TR – displaces Texas Red mutant MLL peptide from human menin; 270,000 tested, 0.23% active; Menin + Texas Red MLL mutant peptide, fluorescence polarization; AID 1768; O00255; Potency, µM (top dose mostly 61.6 µM), inactives show at the highest dose FP activity change, negative = inhibition, actives largely listed as inhibitors; active = well fitted inhibition curve with a large enough effect in the polarisation, with a control signal flat, not every such curve was filed as active; inconclusive = small, poorly fitted or top-dose-only effect, or effect the other way, or a change in a side signal; inactive = no such curve, though single readings can be large or run the other way; the % refers to the polarisation; note: potency is the fitted concentration of half-maximal effect; % of control where 0% means no effect
* = called active by the depositor; ? = inconclusive; . = no result shown; [ ] = remark or other dose. An excerpt weighted towards active compounds, which were near 0.32% of everything screened.

SMILES	Menin MLL FP FL	TRPV1 agonist	TRPV1 potentiator	CXXC DNA block	Menin MLL FP TR
Cc1ccc(CN2C(=O)C(CC(C)C)Nc3ncnc(N4CCN(c5ccccn5)CC4)c32)cc1 (configuration not stated)	.	81.2*	-15.5	.	.
CC[C@H](NC(=O)[C@H](CCC(=O)O)NC(=O)[C@H](CCC(=O)O)NC(=O)[C@H](CC(=O)O[S+](=O)([O-])c1cccc2c(NCCN)cccc12)NC(=O)[C@H](CCC(=O)O)NC(=O)[C@H](CC(=O)O)NC(C)=O)C(=O)ON[C@@H](C)C(=O)N[C@@H](CO)C(=O)N[C@@H](CCCCNC(=O)c1ccc(N=Nc2ccc(N(C)C)cc2)cc1)C(N)=O	8.4	.	.	.	-1.5%
COc1ccc(C2CC(c3ccccc3)Oc3cc(OC)ccc32)cc1 (configuration not stated)	-7.1	.	.	.	14.9%
Cc1[nH][nH]c(=O)c1C(c1ccc(-c2ccc(F)cc2)o1)c1c(C)[nH][nH]c1=O	2.3	1.6	3.3	-13.9%	?
COc1ccc(CNC(=O)CCCSc2ccccc2)cc1	3.3	?	3.8	8.0%	-22.3%
CCCCCCCCCCCCCCOc1ccc(C(=O)O)o1	?	.	.	.	-8.0%
CSCC[C@H](NC(=O)[C@H](CC(C)C)NC(=O)[C@@H]1CCCN1C(=O)[C@H](Cc1ccccc1)NC(=O)[C@H](Cc1ccccc1)NC(=O)[C@@H]1CCC(=O)N1)C(N)=O	3.8	.	.	.	20.0%
Cc1ccc(/C=N/NC(=O)c2ccc(-n3cnnn3)cc2)cc1	.	80.2*	-10.2	.	.
O=C(CN1CCCCC1)Nc1nc(-c2ccccc2)cs1	-4.0	?	5.7	-0.4%	-12.7%
COc1ccc2cc(C#N)c(SCC(=O)NNC(=O)Cc3ccccc3)nc2c1	5.3	-6.1	7.9	4.3%	11.2µM*
c1ccc(Nc2nc(-c3cccnc3)nc3ccccc23)cc1	12.2	.	.	.	21.5%
Cc1ccc(C(=O)Nc2ccc3cn[nH]c3c2)cc1S(=O)(=O)N1CCOCC1	1.5	91.7*	11.1	12.8%	0.1%
COc1ccc(CNC(=S)NCc2ccc(Cl)cc2)cc1OC	-0.5	97.0*	4.7	2.2%	22.7%
O=C(NCC1CCCCC1)c1nnc(C(=O)NCC2CCCCC2)c2c1[nH]c1ccccc12	1.8	.	.	.	1.9%
O=C(O)C1(P(=O)(c2ccccc2)c2ccccc2)CCCC1	-5.3	0.9	-6.8	-3.5%	.
Cc1ccc(SCCNC(=O)c2ccccc2F)cc1	-3.0	80.1*	-29.4	-4.0%	-12.7%
Cc1ccc(-c2csc(NC(=O)CN3CCOCC3)n2)cc1C	-2.4	94.9*	-14.1	-1.6%	3.8%
CCN1C(=O)[C@@H]2[C@H](C1=O)[C@@H]1C(=O)Nc3ccccc3C(=O)N1[C@@H]2c1ccc(Br)cc1	.	-1.6	106.4*	.	.
COC(=O)c1cccc(NC(=S)NCc2ccc(Cl)cc2)c1	1.0	82.3*	5.8	3.7%	?
CCC(C)c1ccc(NC(=S)NCc2ccccc2OC)cc1 (configuration not stated)	0.7	83.2*	-11.9	-7.0%	11.4%
Cc1ccc(NC(=O)c2ccc3c(c2)OCCO3)cc1C	1.3	85.5*	-30.4	2.2%	?
O=C(NC(NC(=S)N1CCOCC1)C(Cl)(Cl)Cl)c1ccc(Cl)cc1 (configuration not stated)	4.5	83.0*	0.5	4.5%	11.6%
CSCC[C@H](NC(=O)[C@H](CO)NC(=O)[C@H](Cc1ccc(O)cc1)NC(=O)[C@@H](N)CO)C(=O)N[C@@H](CCC(=O)O)C(=O)N[C@@H](Cc1cnc[nH]1)C(=O)N[C@@H](Cc1ccccc1)C(=O)N[C@@H](CCCNC(=N)N)C(=O)N[C@@H](Cc1c[nH]c2ccccc12)C(=O)NCC(=O)N[C@@H](CCCCN)C(=O)N1CCC[C@H]1C(=O)N[C@H](C(=O)NCC(=O)N[C@@H](CCCCN)C(=O)N[C@@H](CCCCN)C(=O)N[C@@H](CCCNC(=N)N)C(=O)N[C@@H](CCCNC(=N)N)C(=O)N1CCC[C@H]1C(=O)N[C@H](C(=O)N[C@@H](CCCCN)C(=O)N[C@H](C(=O)N[C@@H](Cc1ccc(O)cc1)C(=O)N1CCC[C@H]1C(=O)O)C(C)C)C(C)C)C(C)C	-19.8	.	.	.	-7.2%
CN1C(=O)[C@@H]2[C@H](C1=O)[C@@H]1C(=O)Nc3ccccc3C(=O)N1[C@@H]2c1ccc(Br)cc1	.	-3.1	-16.6	.	.
N#Cc1ccc(NC(=O)CCc2ccc(S(=O)(=O)N3CCOCC3)cc2)cc1	3.5	101.6*	-8.4	-1.9%	-1.8%
SMILES	Menin MLL FP FL	TRPV1 agonist	TRPV1 potentiator	CXXC DNA block	Menin MLL FP TR
CC[C@@H]1/C=C(\C)C[C@H](C)C[C@H](OC)[C@H]2O[C@@](O)(C(=O)C(=O)N3CCCC[C@H]3C(=O)O[C@H](/C(C)=C/[C@@H]3CC[C@H](Cl)[C@H](OC)C3)[C@H](C)[C@@H](O)CC1=O)[C@H](C)C[C@@H]2OC	0.8	.	.	8.3%	2.6%
Cc1noc(C)c1-c1ccc2ncnc(NCc3cccn3C)c2c1	-7.4	.	.	.	8.9%
CC(C)(C)c1ccc(/C=C/C(=O)Nc2ccncc2)cc1	3.4	96.2*	-3.6	-1.3%	20.5%
O=C(O)C[C@@H]1C(=O)O[C@@H]2C(COC(=O)c3cc(O)c(O)c(O)c3)O[C@@H](OC(=O)c3cc(O)c(O)c(O)c3)[C@@H](OC(=O)c3cc(O)c(O)c4c3[C@H]1[C@H](O)C(=O)O4)[C@H]2OC(=O)c1cc(O)c(O)c(O)c1 (some centres not stated)	11.8	3.3	-14.3	28.2µM*	.
CC(=O)OCCNc1cc(N2CCN(C)CC2)c2noc3c2c1C(=O)c1ccccc1-3	?	-0.5	16.9	?	?
CC(=O)c1ccc(N2CCN(C(=O)Nc3ccc(F)cc3)CC2)cc1	-1.3	?	-10.5	-6.3%	-25.1%
COc1cc(CCC(O)CC(=O)CCc2ccccc2)ccc1O (configuration not stated)	-4.1	84.2*	13.8	-2.6%	14.9%
CC[C@H](C)[C@H](NC(=O)[C@H](Cc1ccc(O)cc1)NC(=O)[C@H](Cc1cnc[nH]1)NC(=O)[C@H](CCCNC(=N)N)NC(=O)[C@H](CC(C)C)NC(=O)[C@H](C)NC(=O)[C@H](CO)NC(=O)[C@H](Cc1ccc(O)cc1)NC(=O)[C@H](Cc1ccc(O)cc1)NC(=O)[C@H](CCCNC(=N)N)NC(=O)[C@H](C)NC(=O)[C@H](CCSC)NC(=O)[C@H](CC(=O)O)NC(=O)[C@H](CCC(=O)O)NC(=O)[C@H](C)NC(=O)[C@@H]1CCCN1C(=O)[C@H](C)NC(=O)[C@H](CC(=O)O)NC(=O)[C@H](CCC(=O)O)NC(=O)CNC(=O)[C@@H]1CCCN1C(=O)[C@H](CC(N)=O)NC(=O)[C@H](CC(=O)O)NC(=O)[C@@H]1CCCN1C(=O)[C@H](CCCCN)NC(=O)[C@H](CO)NC(=O)[C@@H]1CCCN1C(=O)[C@@H](N)Cc1ccc(O)cc1)C(=O)N[C@@H](CC(N)=O)C(=O)N[C@@H](CC(C)C)C(=O)N[C@@H](CC(C)C)C(=O)N[C@H](C(=O)N[C@@H](CCCNC(=N)N)C(=O)N1CCC[C@H]1C(=O)N[C@@H](CCCNC(=N)N)C(=O)N[C@@H](Cc1ccc(O)cc1)C(N)=O)[C@@H](C)O	-0.1	.	.	.	-15.8%
COc1cc(NCCCC(C)N)c2ncccc2c1 (configuration not stated)	?	-1.8	4.1	2.9%	?
Cc1ccc(Nc2nc(-c3cccnc3)nc3ccccc23)cc1	9.9	95.1*	2.9	-2.9%	.
CC(C)c1ccc(NC(=O)N2CCOCC2)cc1	1.4	94.7*	-26.9	5.3%	2.7%
